40 sequences from the supplement of paper PMC10338343 can be followed below.

± gives the standard deviation.

The test system of this assay is MILI (PIWIL2) piRISC loaded with piRNA #1 (26 nt). The assay is described as follows: pre-steady-state target cleavage rate (min^-1); guide: piRNA #1 5'p-UGAGGUAGUAGGUUGUAUAGUAUCCA; MIWI and MILI are mouse PIWI proteins and EfPiwi is from a freshwater sponge; tags in brackets are library labels; higher = faster piRNA-guided slicing of the target. The conditions noted are these: auxiliary factor: 500 nM mouse GTSF1. How it is done:
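Cleave-'n-Seq: a library of target RNAs (target site embedded in constant flanks, ACAGCATTCCGCGTTAGTGATATCCG... 5' flank; DNA-blocked outside the site) at 0.1 nM was incubated with 1 nM active mouse MILI or MIWI piRISC (synthetic 5'-monophosphorylated piRNA guide) with or without 500 nM mouse GTSF1 at 33 °C for 1 min to 16 h. Uncleaved targets were sequenced and normalised to non-target controls, and the pooled three trials were fitted to a burst-and-steady-state model to give the pre-steady-state cleavage rate (min^-1; k3 is constrained to at most 1e-4). Sequence is the target site only; target names encode pairing extent (gX:gY) and contiguous / 1-mismatch / 2-mismatch / bulge geometry. Fits with R² ≤ 0 are excluded.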
With GGAGACCUAUGAUAUGAACCUACAACGUCA, the “pre-steady-state target cleavage rate” value is under 0.0001.

For the sequence GGAGACCUUACUAUACAACCUACUACCUACA, the “pre-steady-state target cleavage rate” value worked out at 0.109 ± 0.017.

Turning to GGAGACGACUACUAUACAACCUACUACCUCA, the “pre-steady-state target cleavage rate” value is 0.204 ± 0.017.

Take GGAGACCUAUGUAUACUACCUAGUACCUCA: the “pre-steady-state target cleavage rate” value came out at 0.00575 ± 0.0022.

GGAGACCUAACAAUACAACCUACUACCUGA: the “pre-steady-state target cleavage rate” value is 0.0637 ± 0.022.

For GGAGACGUUACUAUAGAACCUACUACCUCA, the “pre-steady-state target cleavage rate” value came out at 0.154 ± 0.014.

GGAGAGGGAUACUAUACAACCUACUACCUCA: the “pre-steady-state target cleavage rate” value was found to be 0.237 ± 0.015.

Regarding GGAGUGGAUACUAUUCAACGUACUACCUCA, the “pre-steady-state target cleavage rate” value is 0.0305 ± 0.004.

As for GGAGACCAUACUAUACAACCUACUUCCACA, the “pre-steady-state target cleavage rate” value was found to be 0.0785 ± 0.018.

Turning to GGAGAGGAUACUAUACAACCUAUACCUCA, the “pre-steady-state target cleavage rate” value worked out at 0.00606 ± 0.0021.

Turning to GGAGACGAUACUUUACAACCUACUACCUCA, the “pre-steady-state target cleavage rate” value was found to be 0.189 ± 0.013.

As to GGAGACGAUACUAUCCAACCUACUACCUCA, the “pre-steady-state target cleavage rate” value worked out at 0.175 ± 0.016.

Regarding GGAGUGCAUACUAUACAACCUAGUACCUCA, the “pre-steady-state target cleavage rate” value was found to be 0.0477 ± 0.0091.

Turning to GGAGACCUAUGUAUACAACCUACUCCCUCA, the “pre-steady-state target cleavage rate” value worked out at 0.0316 ± 0.0063.

Regarding GGAGACCUAACUAUACAACCUACUCCCUCA, the “pre-steady-state target cleavage rate” value is 0.0941 ± 0.022.

Turning to GGAGACCAUACUAUACUUCCUACUACCUCA, the “pre-steady-state target cleavage rate” value came to 0.226 ± 0.021.

As for GGAGACGAUACUAUACAACCUAUCUACCUCA, the “pre-steady-state target cleavage rate” value was found to be 0.17 ± 0.017.

Regarding GGAGACCUAUGAAUACAACCUACCACCUCA, the “pre-steady-state target cleavage rate” value turned out to be 0.00506 ± 0.0036.

For GGAGACCUUACUAUACAACGAACUACCUCA, the “pre-steady-state target cleavage rate” value was 0.00385 ± 0.0021.

With GGAGUGGAGACUAUACAACCUACUACCUCA, the “pre-steady-state target cleavage rate” value was 0.212 ± 0.029.

For GGAGACGAUACUAUACAAGCAACUACCUCA, the “pre-steady-state target cleavage rate” value stood at 0.00923 ± 0.0026.

For the sequence GGAGACCUAUCUAUACAACCUUCUACGUCA, the “pre-steady-state target cleavage rate” value is 0.00428 ± 0.003.

With GGAGACCUAACUAUACAACGUACUACCUCA, the “pre-steady-state target cleavage rate” value is 0.0137 ± 0.0057.

For the sequence GGAGAGGAUACUAAACUACCUACUACCUCA, the “pre-steady-state target cleavage rate” value was 0.167 ± 0.011.

For the sequence GGAGACGAUACUAUACAACCUACUUCCACA, the “pre-steady-state target cleavage rate” value was found to be 0.0194 ± 0.0082.

As for GGAGACCAUACUAUACAACUUACUACCUCA, the “pre-steady-state target cleavage rate” value was determined as 0.0165 ± 0.0023.

For GGAGACCUAUGUUUUCAACCUACUACCUCA, the “pre-steady-state target cleavage rate” value was 0.00894 ± 0.0025.

As for GGAGACGUACUAUACAACCUACUACCUCA, the “pre-steady-state target cleavage rate” value stood at 0.154 ± 0.015.

Consider GGAGUGGAUACUUUACAACCAACUACCUCA, for which the “pre-steady-state target cleavage rate” value came to 0.00276 ± 0.0018.

GGAGACCAUAGUAUACAACCUACUAGCUCA: the “pre-steady-state target cleavage rate” value is 0.0143 ± 0.0053.

Consider GGAGACCUAUGAUAACAACCUACUACACUCA, for which the “pre-steady-state target cleavage rate” value was 0.00558 ± 0.0031.

Regarding GGAGACCUAACUAUACAACCUAACUACCUCA, the “pre-steady-state target cleavage rate” value amounted to 0.00748 ± 0.0037.

Consider GGAGUGGAUACAAUACAAGCUACUACCUCA, for which the “pre-steady-state target cleavage rate” value came out at 0.213 ± 0.015.

GGAGACCUAUGAAUACAACCUACUACCUGCA: the “pre-steady-state target cleavage rate” value was 0.00801 ± 0.004.

In the case of GGAGACCUAUGUUUACAAGCUACUACCUCA, the “pre-steady-state target cleavage rate” value worked out at 0.0793 ± 0.017.

As to GGAGACGAUACUAUACAACCUACAUGCUCA, the “pre-steady-state target cleavage rate” value was 0.0563 ± 0.016.

For the sequence GGAGACGAUAGUAUAGAACCUACUACCUCA, the “pre-steady-state target cleavage rate” value was 0.158 ± 0.013.

For the sequence GGAGAGGAUACUAUACAAACUACUACCUCA, the “pre-steady-state target cleavage rate” value is 0.134 ± 0.013.

For the sequence “GGAGACGAUACUAUACAACCUACUACCUCG [g2:g24:cont:t1G]”, the “pre-steady-state target cleavage rate” value was found to be 0.183 ± 0.014.

With GGAGACCUUACUAUGCAACCUACUACCUCA, the “pre-steady-state target cleavage rate” value was found to be 0.158 ± 0.011.
